Growth data for 37 compounds are collected here from PubChem BioAssay (NCI).

“And” between values parts separate entries of the source, which are not always exact repeats. Equal values may be shown once. The panel holds about 83,000 compounds, 20% with a hit somewhere; the sample as a whole holds those more often.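 Percent growth is the endpoint: 0 to 100 indicates growth inhibition (40 means 60% inhibition), 0 means no net growth, and negative values indicate cell death.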 Values without a mark were called inactive. The source made the active and inactive calls. The calls were made as follows: active = growth percent below 10; inactive = the rest.

The test system of the first test is U251 CNS. The test can be described thus: NCI-60 one-dose screen, 48 h (100 = growth as untreated, 0 = no growth, -100 = all killed). Particulars: 10 µM unless noted.
Turning to `O=C1c2ccccc2C(=O)N1N1CC1c1ccccc1` (centres undefined), the growth was 104%.
Regarding `C#COc1cccc(Nc2ncnc3cc(NC(=O)CF)ccc23)c1`, the growth is 23.1% [6.25 µM].
Still for that read-out and setting: for `COc1ccc(/C=C(/C)[N+](=O)[O-])cc1OC` the value was -46.5% (active) and -15.8% (active); for `CC(Oc1ccc(-c2ccccc2)cc1)C(=O)O` (centres undefined), 97.4%.
The same measure, in the same setting: for `O=S1(=O)OCCO1` the value was 105%; for `COc1c(O)cc2c(c1OC)-c1ccc(SC)c(=O)cc1C(NC(C)=O)CC2` (centres undefined), 5.68% (active).
On the same count and under the same terms, under `Nc1nc(=S)nc(N)[nH]1` stands 97%.
Take `O=Cc1cn(Cc2ccccc2)c2ccccc12`: the growth is 68.5%.
Same read-out and setting: for `O=C(O)C(O)c1ccc(Cl)cc1` (centres undefined) the value was 106% and 100%; for `C[C@H](O)CCC(=O)c1ccoc1`, 102%.
Regarding `c1ccc2c(c1)sc1ccccc12`, the growth was 99.3%.
Take `O=C1CN2CCC1CC2`: the growth is 101%.
On to `Cn1cc(C(=O)C[n+]2ccccc2)c2ccccc21`, for which the growth was 97%.
The same measure, in the same setting: for `Cc1cc(C(C)(C)C)ccc1O` the value was 94.2%; for `N#CC(C#N)=Cc1cccc(F)c1`, 103%.

A further test deals with PC-3 prostate. Described as above. Conditions: 10 µM unless noted.
Take `c1ccc2c(c1)O[As](O[As]1Oc3ccccc3O1)O2`: the growth was 36.9%.
With `COc1cc2c(cc1OC)[C@@H]1C(=O)c3ccc4c(c3O[C@@H]1CO2)C[C@H](C(C)C)O4`, the growth is 9.13% (active).
As to `CC(=O)Cc1ccc2c(c1)OCO2`, the growth is 106%.
For the compound `CCN(CC)CCn1c(=O)n(C)c2ccccc21`, the growth is 96.8%.
The same measure, in the same setting: for `CC(=O)c1cccc(S(=O)(=O)F)c1` the value was 79%; for `NC(=O)Oc1cc(OC(N)=O)cc(N(CCCl)CCCl)c1`, 71.7%; for `Nc1cccnc1`, 97.9%.
Take `C[C@]12CCC(=O)C[C@@H]1CC[C@@H]1[C@@H]2CC[C@]2(C)[C@@H](OC(=O)N(CCCl)N=O)CC[C@@H]12`: the growth was 36.3%.
As to `CC1(C)N=C(N)N=C(N)N1c1ccc(CCC(=O)Nc2ccc(S(=O)(=O)F)cc2)cc1`, the growth is 20.2%.
Consider `Cc1c(C)c(N)c(C)c(C)c1N`, for which the growth was 73.6%.
Consider `Cc1ccc(C(=O)O[C@H](C(=O)O)[C@H](OC(=O)c2ccc(C)cc2)C(=O)O)cc1`, for which the growth was 101%.
In the case of `O=S(=O)(F)c1cccc(Cl)c1C[P+](c1ccccc1)(c1ccccc1)c1ccccc1`, the growth is 85.4%.
`CN1CCC2(CC1)C(C#N)C(=O)NC(=O)C2C#N` (centres undefined): the growth is 101%.
Turning to `COc1ccc(N)cc1N`, the growth is 88.2%.
For the compound `Cc1cc(NC(=O)NCCCOc2ccc(N3C(N)=NC(N)=NC3(C)C)cc2Cl)ccc1S(=O)(=O)F`, the growth was 11.9%.
Consider `O=[N+]([O-])c1cc(Cl)c(Cl)c([N+](=O)[O-])c1Cl`, for which the growth was 66.8%.
On the same count and under the same terms, under `O=C1c2ccccc2C(=O)N1N1CC1c1ccccc1` (centres undefined) stands 97.7%; under `CC1(C)CN=C(NN=C(/C=C/c2ccc(C(F)(F)F)cc2)/C=C/c2ccc(C(F)(F)F)cc2)NC1`, 24.7%.
Still for that read-out and setting: for `C#COc1cccc(Nc2ncnc3cc(NC(=O)CF)ccc23)c1` the value was 36% [6.25 µM]; for `COc1ccc(/C=C(/C)[N+](=O)[O-])cc1OC`, 19.4% and 47.7%; for `Cc1cc[n+](CCc2ccccc2)cc1`, 101%.
Same read-out and setting: under `CC1=C(C)C(=O)O[C@@H]([C@](C)(O)[C@]2(O)CC[C@@]3(O)[C@@H]4C[C@H]5O[C@]56CC=CC(=O)[C@]6(C)[C@H]4CC[C@]23C)C1` stands 11.2%; under `CC(Oc1ccc(-c2ccccc2)cc1)C(=O)O` (centres undefined), 101%.
As for `O=S1(=O)OCCO1`, the growth was 99.9%.
Turning to `O=Cc1cn(Cc2ccccc2)c2ccccc12`, the growth is 95%.
As for `O=C(O)C(O)c1ccc(Cl)cc1` (centres undefined), the growth is 92.7% and 103%.
Consider `C[C@H](O)CCC(=O)c1ccoc1`, for which the growth is 95.7%.
As to `c1ccc2c(c1)sc1ccccc12`, the growth was 84.7%.
As for `O=C1CN2CCC1CC2`, the growth was 104%.
For the compound `Cn1cc(C(=O)C[n+]2ccccc2)c2ccccc21`, the growth was 90.4%.
On to `Cc1cc(C(C)(C)C)ccc1O`, for which the growth was 93.6%.
Take `N#CC(C#N)=Cc1cccc(F)c1`: the growth was 100%.

In another test the test system is SK-MEL-5 melanoma. Described as above. Particulars: 10 µM unless noted.
As for `c1ccc2c(c1)O[As](O[As]1Oc3ccccc3O1)O2`, the growth is 20.7%.
Consider `COc1cc2c(cc1OC)[C@@H]1C(=O)c3ccc4c(c3O[C@@H]1CO2)C[C@H](C(C)C)O4`, for which the growth is 17.9%.
Turning to `CC(=O)c1cccc(S(=O)(=O)F)c1`, the growth is 110%.
Consider `COc1cc2c(c(OC)c1OC)-c1ccc(O)cc1[C@@H](NC(C)=O)CC2`, for which the growth was -24.2% (active) and -61.7% (active).
Take `Cc1c2ccncc2c(C)c2c1[nH]c1ccccc12`: the growth was -97.7% (active).
Same read-out and setting: for `NC(=O)Oc1cc(OC(N)=O)cc(N(CCCl)CCCl)c1` the value was 73.3%; for `Nc1cccnc1`, 112%; for `C/C=C(/C)C(=O)O[C@H]1CC[C@@]2(C)[C@@H]3CC[C@H]4[C@]5(O)C[C@H](O)[C@@]6(O)[C@@H](CN7C[C@@H](C)CC[C@H]7[C@@]6(C)O)[C@]5(O)C[C@@]42O[C@@]13O`, 102%.
For the compound `C[C@]12CCC(=O)C[C@@H]1CC[C@@H]1[C@@H]2CC[C@]2(C)[C@@H](OC(=O)N(CCCl)N=O)CC[C@@H]12`, the growth is 22.8%.
On to `CC1(C)N=C(N)N=C(N)N1c1ccc(CCC(=O)Nc2ccc(S(=O)(=O)F)cc2)cc1`, for which the growth is 34.8%.
For `Cc1c(C)c(N)c(C)c(C)c1N`, the growth was 93%.
For the compound `Cc1ccc(C(=O)O[C@H](C(=O)O)[C@H](OC(=O)c2ccc(C)cc2)C(=O)O)cc1`, the growth was 105%.
With `O=S(=O)(F)c1cccc(Cl)c1C[P+](c1ccccc1)(c1ccccc1)c1ccccc1`, the growth is 90.4%.
Take `CN1CCC2(CC1)C(C#N)C(=O)NC(=O)C2C#N` (centres undefined): the growth was 102%.
Regarding `COc1ccc(N)cc1N`, the growth is 105%.
Same read-out and setting: under `Cc1cc(NC(=O)NCCCOc2ccc(N3C(N)=NC(N)=NC3(C)C)cc2Cl)ccc1S(=O)(=O)F` stands 22.6%; under `O=[N+]([O-])c1cc(Cl)c(Cl)c([N+](=O)[O-])c1Cl`, 79.1%.
For the compound `O=C1c2ccccc2C(=O)N1N1CC1c1ccccc1` (centres undefined), the growth was 101%.
The same measure, in the same setting: under `C#COc1cccc(Nc2ncnc3cc(NC(=O)CF)ccc23)c1` stands 36.2% [6.25 µM].
For the compound `COc1ccc(/C=C(/C)[N+](=O)[O-])cc1OC`, the growth is 52.9% and 47.9%.
As for `CC1=C(C)C(=O)O[C@@H]([C@](C)(O)[C@]2(O)CC[C@@]3(O)[C@@H]4C[C@H]5O[C@]56CC=CC(=O)[C@]6(C)[C@H]4CC[C@]23C)C1`, the growth is -15.6% (active).
Take `CC(Oc1ccc(-c2ccccc2)cc1)C(=O)O` (centres undefined): the growth was 97%.
On to `O=S1(=O)OCCO1`, for which the growth was 101%.
Turning to `COc1c(O)cc2c(c1OC)-c1ccc(SC)c(=O)cc1C(NC(C)=O)CC2` (centres undefined), the growth is -28.2% (active).
For the compound `Nc1nc(=S)nc(N)[nH]1`, the growth was 103%.
As to `O=Cc1cn(Cc2ccccc2)c2ccccc12`, the growth was 85.5%.
Take `O=C(O)C(O)c1ccc(Cl)cc1` (centres undefined): the growth is 81.4% and 106%.
Same read-out and setting: for `C[C@H](O)CCC(=O)c1ccoc1` the value was 99.9%; for `c1ccc2c(c1)sc1ccccc12`, 91.1%; for `O=C1CN2CCC1CC2`, 103%.
On the same count and under the same terms, for `Cn1cc(C(=O)C[n+]2ccccc2)c2ccccc21` the value was 97.9%; for `N#CC(C#N)=Cc1cccc(F)c1`, 101%.
